# Where “and” joins values, the source holds several entries; their conditions need not be identical. Equal values may be shown once.
# Target: Glucose transporter (Leishmania mexicana) (UniProt O61059)
# Experiment: ST_JUDE_LEISH: Cytotoxicity at 2uM final concentration against transgenic Leishmania Mexicana promastigotes LmGT2 that are glucose transport deficient and complemented with the L. Mexicana glucose transporter 2. Activity is measured by DNA content using SYBR green in vitro
# Type: functional
row,Compound,inhibition
1,Nc1ncc(-c2ccc3nccc(-c4ccncc4)c3c2)cc1S(=O)(=O)N1CCOCC1,1.27%
2,c1cc(CN2CCc3ccccc3CC2)cc(-c2c[nH]c3nc(NC4CCCC4)ncc23)c1,0.91%
3,CCOC(=O)c1cc(C(=O)NCCCCN2CCC(c3ccc(CC)cc3OCC)CC2)ccc1-c1ccc(C(F)(F)F)cc1,3.34%
4,Cc1cc(NCCCCCCCCNc2cc(C)nc3ccccc23)c2ccccc2n1,0.69%
5,O=C1C(c2ccccc2)=C(Nc2cccc([N+](=O)[O-])c2)c2ccccc21,9.44%
6,CC(Sc1nc2sccc2c(=O)n1C)C(=O)Nc1ccc2c(c1)OCO2 (centres undefined),3%
7,COc1ccc2nc(C)cc(N/N=C/c3cccc([N+](=O)[O-])c3)c2c1,7.7%
8,O=c1cc(NCCCNCc2cc(C(F)(F)F)ccc2Cl)[nH]c2ccccc12,-1.57%
9,C=C[C@H]1CN2CC[C@H]1C[C@H]2[C@H](O)c1ccnc2ccc(OC)cc12,-0.01% and 5.72% and -2.15%
10,CC(=O)N(Cc1ccc(CC(C)NCCc2cccc(Cl)c2)cc1)Cc1ccc(CC(C)NCCc2cccc(Cl)c2)cc1 (centres undefined),99.7%
11,O=C(/C=C/c1ccc([N+](=O)[O-])cc1)N1CCC(NS(=O)(=O)c2ccc(Br)cc2)CC1,1.17%
12,CCOc1cc(C)ccc1C1CCN(CCN2CCC(CNC(=O)c3ccc(-c4ccc(C(F)(F)F)cc4)cc3)CC2)CC1,1.5%
13,COc1ccc(N2CCN(c3nc(Nc4ccc(NC(C)=O)cc4)nc(N4CCCC4)n3)CC2)cc1,5.96%
14,Cc1cc(O)c(C(C)C)cc1C1(c2cc(C(C)C)c(O)cc2C)OC(=O)c2ccccc21,6.75%

# From ChEMBL document CHEMBL3433997, “St. Jude Leishmania screening dataset” (2016)
